From PubChem BioAssay AID588579 (National Center for Advancing Translational Sciences (NCATS), 2011)
Screen size: about 400,000 compounds; about 2,200 (0.55%) were called active. Roughly 1% stayed inconclusive and do not appear here. The entries come from a sample that favours actives as a whole. Values without a mark were called inactive. Calls come from the whole dose curve; as a rule, active = well fitted inhibition curve with a large enough effect; inconclusive = small, poorly fitted or top-dose-only effect, or another doubt; inactive = no such curve, though single readings can be large or run the other way. Positions of bridges follow the written chain, without caps; N, C: chain ends. Residues, ends and D or L forms follow the SMILES beside them.
% is set by controls: 0 for no effect and ±100 for the full control effect; potency is the fitted concentration of half-maximal effect.

What follows are compounds tested against DNA polymerase kappa (Homo sapiens) (UniProt Q9UBT6) (assay: qHTS for Inhibitors of Polymerase Kappa). Conditions: purified Pol kappa, fluorescent DNA synthesis assay, 10 min; series mostly up to 107 µM; activity, negative = inhibition: at the top concentration.
Sequence of DNA polymerase kappa (Homo sapiens) (Q9UBT6 whole entry, looked up): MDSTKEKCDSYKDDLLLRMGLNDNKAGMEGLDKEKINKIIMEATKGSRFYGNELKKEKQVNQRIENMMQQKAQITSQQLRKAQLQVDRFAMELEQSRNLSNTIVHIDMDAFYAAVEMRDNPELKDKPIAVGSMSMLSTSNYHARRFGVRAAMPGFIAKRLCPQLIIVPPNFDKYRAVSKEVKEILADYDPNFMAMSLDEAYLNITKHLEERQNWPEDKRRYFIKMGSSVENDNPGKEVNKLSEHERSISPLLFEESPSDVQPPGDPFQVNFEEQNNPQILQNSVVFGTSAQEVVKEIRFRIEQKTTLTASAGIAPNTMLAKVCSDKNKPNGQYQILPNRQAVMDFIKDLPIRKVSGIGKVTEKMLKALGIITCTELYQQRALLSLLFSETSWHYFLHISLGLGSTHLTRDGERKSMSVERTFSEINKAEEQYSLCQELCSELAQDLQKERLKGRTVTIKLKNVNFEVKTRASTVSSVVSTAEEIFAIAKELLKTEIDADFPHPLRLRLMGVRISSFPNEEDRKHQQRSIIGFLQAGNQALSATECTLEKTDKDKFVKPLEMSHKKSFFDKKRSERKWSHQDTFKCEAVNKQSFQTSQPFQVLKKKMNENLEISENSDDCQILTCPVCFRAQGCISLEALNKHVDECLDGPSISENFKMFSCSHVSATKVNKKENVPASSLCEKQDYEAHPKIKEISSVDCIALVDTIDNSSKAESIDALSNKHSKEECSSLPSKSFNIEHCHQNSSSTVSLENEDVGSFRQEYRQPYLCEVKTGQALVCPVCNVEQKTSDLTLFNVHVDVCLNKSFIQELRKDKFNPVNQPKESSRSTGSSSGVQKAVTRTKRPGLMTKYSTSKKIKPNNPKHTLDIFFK
Outline: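 50 nM final substrate added after 15 min RT preincubation of 10 nM Pol kappa with compound; fluorescence read at 0 and 10 min.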
With `O=c1c(-c2ccc(F)cc2)nc2cnc(N3CCNCC3)nc2n1Cc1cccs1` the “activity, negative = inhibition” value was 0.0971% [at 60.1 µM]. In the case of `Nc1nc2nc(Cl)[nH]c2c(=O)[nH]1`, the “activity, negative = inhibition” value was -2.03% [at 60.1 µM]. In the case of `O=C(COC(=O)CCC(=O)c1cccs1)NCc1ccco1`, the Potency was 31.6 µM (active). With `CCOC(=O)CSC1=Nc2ccccc2C2=NC(CCC(=O)NCc3ccc(F)cc3)C(=O)N12` (configuration not stated) the “activity, negative = inhibition” value was -3.99% [at 60.1 µM]. In the case of `CN1[C@H]2CC(OC(=O)[C@@H](CO)c3ccccc3)C[C@H]1[C@H]1O[C@H]12` (some centres not stated), the activity, negative = inhibition was -3.18% [at 12 µM]. With `Cc1ccc(N=C2NC(=O)/C(=C/C=C/c3ccco3)S2)cc1C` the Potency was 28.2 µM (active). For `COc1cc(/C=C2\C(=N)N3N=C(CC(=O)N4CCOCC4)SC3=NC2=O)cc(OC)c1OC`, the Potency was 31.6 µM (active). With `C=COC(=O)N1CCN(/[N+]([O-])=N/Oc2ccc([N+](=O)[O-])cc2[N+](=O)[O-])CC1` the “activity, negative = inhibition” value was 5.1%. In the case of `O=C(c1ccc(NS(=O)(=O)c2ccc3[nH]c(=O)[nH]c3c2)cc1)N1CCCCC1`, the “activity, negative = inhibition” value was -6.59%. For `CC(C)C(N)C(=O)OCCOCn1cnc2c(=O)[nH]c(N)nc21` (configuration not stated), the “activity, negative = inhibition” value was -6.78% [at 60.1 µM]. With `COc1ccc(Cl)cc1NC(=O)CCC(=O)c1ccc(C)cc1` the “activity, negative = inhibition” value was -5.69% [at 60.1 µM]. With `COCCn1c(=O)c(CCc2ccccc2)nc2cnc(N3CCNCC3)nc21` the “activity, negative = inhibition” value was 2.58% [at 60.1 µM]. With `Cc1cccc(-c2cc(=O)c3cc(C)ccc3o2)c1` the “activity, negative = inhibition” value was -11.6% [at 19.4 µM]. With `Nc1ncnc2c1c(I)cn2[C@@H]1C[C@H](N)[C@@H](O)[C@H]1O` the “activity, negative = inhibition” value was -5.63% [at 60.1 µM]. With `COc1ccccc1CNc1ncncc1-c1cccc(NS(C)(=O)=O)c1` the “activity, negative = inhibition” value was -0.267% [at 60.1 µM]. For `CCN(CC)/[N+]([O-])=N/OCOC(=O)Cc1c(C)n(C(=O)c2ccc(Cl)cc2)c2ccc(OC)cc12`, the “activity, negative = inhibition” value was -20.9%. `Cc1cccc(C)c1NC(=O)NC1=CCCN1C` was tested, and the “activity, negative = inhibition” value was 0.19% [at 19.4 µM]. In the case of `Cc1ccc(-c2nn(-c3ccccc3)cc2/C=C2\SC(=S)N(CCCCCC(=O)O)C2=O)o1`, the Potency was 79.4 µM (active). Work on `O=P(O)(O)OC[C@H](O)CO` yielded an activity, negative = inhibition of -2.79% [at 60.1 µM]. In the case of `O=C(c1cc(C(F)(F)F)cc(C(F)(F)F)c1)N1CCC2(CCCN(Cc3ccncc3)C2)CC1`, the “activity, negative = inhibition” value was -8.33% [at 60.1 µM]. For `COc1cc2nc(N3CCCN(C)CC3)nc(NC(C)C)c2cc1OC`, the “activity, negative = inhibition” value was 10.2%. For `C[C@@H]1O[C@@H](OC[C@H]2O[C@@H](Oc3c(-c4cccc(O)c4O)oc4cc(O)cc(O)c4c3=O)[C@H](O)[C@@H](O)[C@@H]2O)[C@H](O)[C@H](O)[C@H]1O`, the Potency was 7.08 µM (active). With `SCc1nc2ccc(Cl)cc2[nH]1` the “activity, negative = inhibition” value was 4.08%. `O=C1NN(c2ccccc2)C(=O)/C1=C/c1ccc(-c2cccc(C(=O)O)c2)o1` was tested, and the Potency was 44.7 µM (active). In the case of `C[C@@H](O)[C@@H]1NC(=O)[C@H](CCCCN)NC(=O)[C@H](Cc2c[nH]c3ccccc23)NC(=O)[C@H](Cc2ccccc2)NC(=O)[C@H](Cc2ccccc2)NC(=O)[C@H](CC(N)=O)NC(=O)[C@H](CCCCN)NC(=O)[C@@H](NC(=O)[C@@H]2CCCN2)CSSC[C@@H](C(=O)N[C@@H](CCCCN)C(=O)O)NC(=O)[C@H](CO)NC(=O)[C@H](CO)NC(=O)[C@H](Cc2ccccc2)NC1=O` (H-PCKNFFWKTFSSCK-OH; disulfide 2-13), the “activity, negative = inhibition” value was 12.8% [at 60.1 µM]. For `CN(C)c1ccc(C=Nc2ccc(/C=C/c3ccnc4ccccc34)cc2)cc1`, the “activity, negative = inhibition” value was -10.6%. With `COc1cc(OC)c(/C=C/c2ccnc3ccccc23)c(OC)c1` the “activity, negative = inhibition” value was -1.63%. With `COCCn1c(=O)c(CCc2ccccc2)nc2cncnc21` the “activity, negative = inhibition” value was 0.194% [at 60.1 µM]. In the case of `COc1ccc(Cl)cc1NC(=O)CCS(=O)(=O)c1ccc(Br)cc1`, the Potency was 79.4 µM (active). `Cc1ccc(/C([O-])=C(/C(=S)NCc2ccco2)[n+]2ccccc2)cc1[N+](=O)[O-]` was tested, and the Potency was 25.1 µM (active). Compound `CC(=O)OCC(=O)[C@@]1(O)CCC2C3CCC4=CC(=O)CC[C@@]4(C)[C@]3(F)C(O)C[C@]21C` (some centres not stated) has an activity, negative = inhibition of -6.54% [at 60.1 µM]. `COc1ccc(-c2cc(C(=O)NCc3cc(OC)c(OC)c(OC)c3)[nH]n2)cc1` was tested, and the “activity, negative = inhibition” value was 3.81%. `Cc1ccc(Cl)cc1NC(=O)CCS(=O)(=O)c1ccc(Br)s1` was tested, and the “activity, negative = inhibition” value was -20.1%. With `Cc1noc(C)c1S(=O)(=O)Nc1ccc(C(=O)O)cc1` the “activity, negative = inhibition” value was -5.57%. `Cc1ccc(CNC(=O)CSC2=Nc3ccccc3C3=NC(C)C(=O)N23)cc1` (configuration not stated) was tested, and the “activity, negative = inhibition” value was -4.01% [at 60.1 µM]. For `CC1(C)OC2CO[C@]3(COS(N)(=O)=O)OC(C)(C)OC3C2O1` (some centres not stated), the “activity, negative = inhibition” value was 1.69% [at 60.1 µM]. `CCN(c1ccc(Cl)cc1)S(=O)(=O)c1nnc(NC(=O)c2ccco2)s1` was tested, and the “activity, negative = inhibition” value was -1.12%. For `COC1C[C@@H](O[C@@H]2C(C)C(=O)OC(C)C(C)C(O)C(C)C(=O)[C@@]3(CO3)CC(C)C(OC3OC(C)CC(N(C)C)C3O)C2C)OC(C)[C@@H]1O` (some centres not stated), the activity, negative = inhibition was 1.62% [at 60.1 µM]. For `COc1cccc(Cn2c(=O)c(CCc3ccccc3)nc3cnc(N(C)C)nc32)c1`, the “activity, negative = inhibition” value was -9.05% [at 60.1 µM]. In the case of `CN(C)CCNC(=O)c1ccc(Cl)c2cc3ccccc3nc12`, the Potency was 50.1 µM (active). In the case of `C/C=C/C=N/NC(=O)c1ccncc1`, the “activity, negative = inhibition” value was -3.32% [at 19.4 µM]. With `O=C(Nc1ccc2nc(SCCOc3ccccc3)sc2c1)c1ccco1` the “activity, negative = inhibition” value was 2.6%. `CCOC(=O)c1cc2cc(-c3c(C(=O)OCC)oc4cc(O)cc(O)c4c3=O)ccc2o1` was tested, and the “activity, negative = inhibition” value was -9.29%. With `COc1cc(NC(=O)c2cc3ccc4cccnc4c3[nH]2)cc(OC)c1OC` the “activity, negative = inhibition” value was -25%. In the case of `Cc1ccc(/C=C/C(=O)OCC(=O)NCc2ccc(Cl)cc2)o1`, the “activity, negative = inhibition” value was -13.3%. With `CCOc1ccc(CNC(=O)c2cc(-c3ccc(Cl)s3)nc3ccccc23)cc1` the “activity, negative = inhibition” value was 1.73%. With `CCOC(=O)C1CCCN(C(=O)c2ccc(CS(=O)(=O)c3ccc(Br)cc3)o2)C1` (configuration not stated) the “activity, negative = inhibition” value was -1.17%. `O=C(Nc1ccc([N+](=O)[O-])cc1)c1cnn2c1NC(=C1CC1)C=C2C(F)F` was tested, and the “activity, negative = inhibition” value was -1.53%. For `c1ccc(CSc2nnc(-c3ccco3)c(-c3ccco3)n2)cc1`, the Potency was 20 µM (active). With `NC(=O)[C@H]1CC2(CC(c3cccc(NC(=O)[C@H]4CCC(=O)N4)c3)=NO2)CN1C(=O)c1ccccc1C(=O)c1ccccc1` (some centres not stated) the “activity, negative = inhibition” value was 0.723%. With `CN1CCOC1c1ccc(C2OCCN2C)cc1` (configuration not stated) the Potency was 39.8 µM (active). In the case of `C1=C(N2CCOCC2)/C(=C/c2nc3ccccc3[nH]2)CC1`, the Potency was 79.4 µM (active).
